The list is not random: actives were taken first. Their share in the collection is about 3.4%.
GalR3 antag – blocks the human galanin receptor 3; O60755; HEK293 GalR3-CNG cAMP membrane potential fluorescence; galR3 body fused to GalR1 C-terminus; inhibition, % at 3 µM; 360,000 compounds, 0.44% hits;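 active means inhibition above the screen-wide average plus 3 SD, cut at about 13% in these data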;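 further: forskolin and galanin both at EC90 stimulate the cells; cAMP rise reported by CNG channel membrane potential dye signal; 0% = forskolin plus galanin with DMSO and 100% = forskolin alone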
Target sequence (O60755 1-299 limits assumed): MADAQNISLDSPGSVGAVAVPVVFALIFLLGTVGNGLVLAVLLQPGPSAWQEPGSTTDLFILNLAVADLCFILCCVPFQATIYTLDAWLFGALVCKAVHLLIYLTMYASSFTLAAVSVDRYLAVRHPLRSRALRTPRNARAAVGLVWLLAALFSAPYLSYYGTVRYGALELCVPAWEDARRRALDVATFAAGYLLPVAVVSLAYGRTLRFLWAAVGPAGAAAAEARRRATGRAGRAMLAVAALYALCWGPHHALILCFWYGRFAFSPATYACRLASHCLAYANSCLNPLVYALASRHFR
NR2F2 inh – inhibitors of human COUP-TFII (NR2F2); AID 686940; 370,000 compounds, 0.7% hits; HEK293T NGFI-A luciferase reporter, luminescence; P24468; inhibition, % at 8.6 µM;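 active means inhibition above a per-plate cutoff, mean inhibition of test wells between control levels plus 3 SD, cut at about 38% in these data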;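 further: cells cotransfected with COUP-TFII expression vector driving the NGFI-A reporter; 0% = median of COUP-TF2 test wells and 100% = reporter-only cells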
FXN GAA850 act – frataxin GAA850 promoter activation; activation, % at 6 µM; HEK293 lucGAA850 FXN promoter luciferase reporter, 24 h; percent of 10 µM SAHA response; AID 540364; 360,000 compounds, 0.56% hits;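 active means activation above the average of all compounds screened plus 3 SD, cutoff fixed separately per campaign, cut at about 7.5% in these data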;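 further: 0% = DMSO wells and 100% = 10 µM SAHA wells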
H9c2 protect – modulators protecting cardiomyocytes from myocardial damage | 360,000 compounds, 0.63% hits | protection from H2O2 cell death, % at 20 µM | AID 588492 | H9c2 cardiomyocytes, H2O2 injury protection, ATPLite, 2 h;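 active means compounds giving at least 50% protection of heart cells from peroxide-induced death in the single-dose screen, raw or plate-pattern-corrected value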;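 further: 0% = DMSO wells with peroxide and 100% = DMSO wells without peroxide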
Gli-Sufu block – Gli-Sufu pathway antagonism. 340,000 compounds, 0.74% hits. inhibition, % at 5 µM. Sufu-KO-LIGHT fibroblasts, Gli luciferase reporter luminescence;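 active means inhibition above about 55%, limit read from the data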;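 further: 0% = DMSO-treated cells and 100% = wells with medium but no cells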
SMARCA2 act – activators of SMARCA2 function; MG213 cells, MMTV-luciferase reporter, dexamethasone, overnight; activation, % at 9.1 µM; 370,000 compounds, 1% hits; in the data active means activation above about 7.8%;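 further: 0% = vehicle wells and 100% = reference activator wells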
SMARCA2 conf – SMARCA2 activation, confirmation screen. MG213 cells, MMTV-luciferase with dexamethasone, luminescence, overnight; MG213 cells expressing E1A, Rb sequestered; DMSO wells 0%, reference activator 100%. AID 652260. 3,500 compounds, 30% hits. activation, % at 9.1 µM. shares compounds with SMARCA2 act;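 active means activation above its plate's cutoff, the mean activation of tested wells plus 3 SD, cut at about 7.9% in these data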
VP16 Luc act – counter-screen for SMARCA2 activators: GAL4-VP16 luciferase reporter activation | shares compounds with SMARCA2 act | HEK293 GAL4-VP16 pG5luc reporter, luciferase luminescence; scaled: DMSO wells 0%, SAHA wells 100% | activation, % at 9.1 µM | 3,500 compounds, 41% hits | AID 686939;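 active means activation above the solvent-only control well mean plus 3 SD, averaged across control plates, cut at about 5.2% in these data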
Active calls of the source: *; . = no result given.

SMILES	GalR3 antag	NR2F2 inh	FXN GAA850 act	H9c2 protect	Gli-Sufu block	SMARCA2 act	SMARCA2 conf	VP16 Luc act
O=S1(=O)C=CCN1Cc1cn(Cc2cccc(Cl)c2)nn1	.	-10.8	.	.	.	-0.5	.	.
CCOc1ccc(/C(O)=C2/C(=O)C(=O)N(CCOCCO)C2c2ccccn2)cc1 (centres undefined)	-4.7	-12.5	-0.6	2.4	-0.3	8.6*	-0.8	0.7
O=C(Nc1ccc2c(c1)oc1ccccc12)c1ccc2c(c1)OCO2	-4.7	-5.0	2.8	-9.2	-83.8	8.9*	7.1	-0.7
c1ccc(-c2cc(N3CCCCC3)ncn2)cc1	0.9	-27.6	2.1	-7.3	-32.8	8.2*	8.5*	8.6*
CSc1nnc(NC(=O)c2ccc3c(c2)OCO3)s1	1.1	-26.0	0.9	-15.4	-29.0	5.6	.	.
O=C(NCC(c1ccco1)N1CCOCC1)c1c(F)cccc1F (centres undefined)	-1.5	8.5	-0.1	6.5	1.0	-1.3	.	.
CCCc1ncc(C[n+]2ccccc2C)c(N)n1	.	2.0	-0.2	3.7	-3.7	9.1*	-0.8	0.6
CCc1ccc(OC(=O)Nc2ccccc2)cc1	-11.0	-47.2	5.6	-2.7	-59.5	10.5*	9.2*	11.8*
C/C(=N\NC(=O)c1cccs1)c1ccncc1	0.1	-47.5	5.3	29.1	-5.8	9.5*	3.6	0.7
COc1ccccc1-c1noc2c1C(=O)N(Cc1cn(-c3ccccc3)nn1)CC2	-4.0	20.1	.	0.8	.	-4.8	.	.
Cc1nc(NC(=O)CN2CCOCC2)sc1-c1ccccc1	-4.4	-36.1	2.6	-9.8	-30.8	3.4	.	.
COc1cc(/C=C2\SC(=S)N(Nc3ccccc3)C2=O)ccc1O	-13.3	-33.1	3.0	-18.7	-7.9	8.2*	7.2	10.7*
O=C(Nc1c(-c2ccc3c(c2)OCO3)[nH][nH]c1=O)c1cnccn1	-8.4	4.9	.	-1.4	.	-2.0	.	.
CNC(=O)c1ccc(Nc2nnc(-c3ccc(C(N)=O)cc3)c3ccccc23)cc1	-7.9	-17.6	1.8	11.9	-6.3	1.2	.	.
CC1CCC2C(=O)N(c3cccc(C(=O)Nc4ccccc4Cl)c3)C(=O)C2C1 (centres undefined)	-4.6	-3.9	0.3	5.3	-9.7	-3.6	.	.
N#Cc1c(NCCN)nc(-c2ccco2)c2c1CCCC2	-5.5	5.2	0.7	14.2	3.0	9.7*	30.7*	-0.4
CN(CC(=O)Nc1cccc(S(=O)(=O)N2CCCC2)c1)Cc1ccccc1	-4.9	3.5	0.6	-0.3	-3.0	-0.7	.	.
COC(Cc1n[nH]c(=S)n1-c1ccc(Cl)cc1)OC	-4.7	3.0	0.5	0.4	3.5	0.4	.	.
N#Cc1cc(C#N)c(N2CCN(c3ccccn3)CC2)nc1N	-5.2	-53.9	6.6	22.1	-54.2	9.1*	16.1*	10.8*
C/C(=N\NC(=O)c1ccc(F)cc1)c1ccccn1	-11.4	-17.7	1.7	11.8	12.1	9.6*	-12.0	-2.7
Cn1cnc([N+](=O)[O-])c1Sc1ncn[nH]1	-6.2	1.0	-0.3	-0.9	-10.9	8.3*	0.8	0.2
COc1ccc(C2=NN(C(C#N)c3ccc(OC)c(OC)c3)C(c3ccccc3)C2)cc1 (centres undefined)	-7.0	-31.6	3.3	7.3	-36.0	5.5	.	.
COc1ccc(CN2C[C@]3(C=C(C)Cn4c(=O)n(-c5ccccc5)c(=O)n43)N(C(=O)OCc3ccccc3)C2=NC(=O)c2ccccc2)c(OC)c1	.	-0.6	.	.	.	8.6*	-0.3	-0.1
CCSc1nc(N2CCOCC2)c2ccccc2n1	-5.3	-14.7	3.4	10.0	-8.9	13.5*	2.8	0.7
Cc1ccc(NC(=O)C2C(C(=O)O)C3C=CC2C32CC2)cc1 (centres undefined)	-4.2	16.9	-5.3	1.1	-3.3	9.8*	-1.4	1.8
Cc1nnc(NC(=O)c2ccc3c(c2)OCO3)s1	-4.1	-40.7	4.8	-7.2	-60.4	10.3*	7.0	9.5*

Screening results deposited in PubChem BioAssay by several laboratories.
